This is an account of results in ChEMBL document CHEMBL3988442, “University of Dundee, Small-Polar-MMV Screening Library” (2021).

Holding throughout (design): scale not given: direction of the effect not stated beside the values
For test [1], the target named is Protein translocase subunit SecA (Escherichia coli (strain K12)) (UniProt P10408). Description: Assay to Identify E. coli SecA ATPase Inhibitors. In kind it is functional. The note with it: 30 µM.
The target of test [2] is T1, Ubiquitin-activating enzyme e1, putative (Leishmania donovani (strain BPK282A1)) (UniProt E9BSI1).
T1 sequence (whole entry): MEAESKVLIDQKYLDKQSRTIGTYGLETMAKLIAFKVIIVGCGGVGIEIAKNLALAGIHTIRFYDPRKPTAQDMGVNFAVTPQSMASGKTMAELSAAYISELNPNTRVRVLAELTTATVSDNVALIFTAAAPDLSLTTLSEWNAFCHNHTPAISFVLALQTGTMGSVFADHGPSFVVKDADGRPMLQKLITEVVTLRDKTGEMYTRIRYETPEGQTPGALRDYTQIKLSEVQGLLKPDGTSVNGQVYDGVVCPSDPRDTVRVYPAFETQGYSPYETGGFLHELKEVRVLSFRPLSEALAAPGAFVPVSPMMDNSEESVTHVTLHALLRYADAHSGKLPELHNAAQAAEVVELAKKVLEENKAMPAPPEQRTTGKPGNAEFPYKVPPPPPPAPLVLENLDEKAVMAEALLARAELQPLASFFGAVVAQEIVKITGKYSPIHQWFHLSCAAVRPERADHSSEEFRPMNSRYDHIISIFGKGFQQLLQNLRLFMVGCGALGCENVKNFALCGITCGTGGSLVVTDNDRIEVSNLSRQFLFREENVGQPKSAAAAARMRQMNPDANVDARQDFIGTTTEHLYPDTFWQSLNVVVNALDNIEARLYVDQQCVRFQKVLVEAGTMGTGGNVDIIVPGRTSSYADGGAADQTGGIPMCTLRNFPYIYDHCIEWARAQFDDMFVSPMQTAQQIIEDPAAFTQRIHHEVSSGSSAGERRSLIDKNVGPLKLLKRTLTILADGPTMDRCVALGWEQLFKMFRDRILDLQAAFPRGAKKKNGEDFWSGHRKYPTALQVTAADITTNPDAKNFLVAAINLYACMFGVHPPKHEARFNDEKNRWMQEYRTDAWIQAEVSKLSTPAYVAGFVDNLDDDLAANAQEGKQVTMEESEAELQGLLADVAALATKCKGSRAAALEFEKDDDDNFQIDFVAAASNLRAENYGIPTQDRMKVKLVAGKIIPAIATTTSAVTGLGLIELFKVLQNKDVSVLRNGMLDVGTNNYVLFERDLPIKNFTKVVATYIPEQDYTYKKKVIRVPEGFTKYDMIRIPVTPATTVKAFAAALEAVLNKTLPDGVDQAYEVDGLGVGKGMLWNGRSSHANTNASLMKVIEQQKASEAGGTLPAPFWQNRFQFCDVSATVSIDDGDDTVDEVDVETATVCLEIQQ
The test is described as follows: Leishmania donovani Ubiquitin Activating Enzyme (LdE1). The note with it: 30 µM. The test is classed as functional.

Test [3] deals with AMP-activated protein kinase, AMPK (Homo sapiens) (UniProt P54646+O43741+P54619+Q9UGJ0+Q9Y478+Q13131+Q9UGI9). The test is described as follows: AMP-dependent Kinase enzyme assay. An in vitro enzyme assay that detects ADP turnover that is directly proportional to AMPK activity. This uses naive AMPK that is activated during the assay with MK-8722. The test is classed as functional. The note with it: 30 µM.

Test [4] deals with Sialic acid-binding Ig-like lectin 9 (Homo sapiens) (UniProt Q9Y336). The test is described as follows: Hs-Siglec9 ALPHAscreen SOP 20170721. The settings on record: 10 µM. (Bead proximity is the source of the signal in Alpha formats.)
Chain of Sialic acid-binding Ig-like lectin 9 (Homo sapiens) (Q9Y336 whole entry): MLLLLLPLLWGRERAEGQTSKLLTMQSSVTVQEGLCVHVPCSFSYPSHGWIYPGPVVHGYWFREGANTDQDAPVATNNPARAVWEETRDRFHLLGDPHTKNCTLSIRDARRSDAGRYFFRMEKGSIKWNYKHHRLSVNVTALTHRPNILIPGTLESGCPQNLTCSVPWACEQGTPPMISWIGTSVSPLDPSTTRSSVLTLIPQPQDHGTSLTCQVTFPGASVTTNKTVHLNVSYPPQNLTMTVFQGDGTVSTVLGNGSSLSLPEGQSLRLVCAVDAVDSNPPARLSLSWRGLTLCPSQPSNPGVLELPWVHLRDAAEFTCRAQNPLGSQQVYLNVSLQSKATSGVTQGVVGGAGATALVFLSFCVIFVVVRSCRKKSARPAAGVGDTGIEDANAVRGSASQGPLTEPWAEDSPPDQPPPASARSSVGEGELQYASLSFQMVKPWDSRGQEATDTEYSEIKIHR
Test [5] deals with Trypanosoma cruzi. Description: Trypanosoma cruzi phosphomannomutase and mannose-1-phosphate guanylyltransferase assay. The settings on record: 10 µM. The test is classed as functional.
Test [6] addresses T2, Arginase-2, mitochondrial (Homo sapiens) (UniProt P78540).
T2 sequence (whole entry): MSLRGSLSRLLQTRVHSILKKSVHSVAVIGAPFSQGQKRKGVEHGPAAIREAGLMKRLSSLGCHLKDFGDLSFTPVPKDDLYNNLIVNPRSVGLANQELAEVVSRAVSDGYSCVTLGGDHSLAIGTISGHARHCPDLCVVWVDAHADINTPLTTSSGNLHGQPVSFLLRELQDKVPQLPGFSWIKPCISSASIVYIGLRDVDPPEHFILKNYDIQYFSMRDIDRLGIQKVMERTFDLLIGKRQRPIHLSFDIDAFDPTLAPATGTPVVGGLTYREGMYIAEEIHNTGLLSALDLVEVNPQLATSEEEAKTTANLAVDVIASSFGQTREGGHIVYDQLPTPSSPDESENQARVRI
The test is described as follows: in vitro enzyme assay to detect the production of urea directly proportional to the activity of Arginase II. Further: in the data most compounds retested in dose-response had high values. The test is classed as functional. The note with it: 33.3 µM.

The target in test [7] is T3, Proteasome subunit beta (Trypanosoma cruzi) (UniProt O96673).
T3 sequence (whole entry): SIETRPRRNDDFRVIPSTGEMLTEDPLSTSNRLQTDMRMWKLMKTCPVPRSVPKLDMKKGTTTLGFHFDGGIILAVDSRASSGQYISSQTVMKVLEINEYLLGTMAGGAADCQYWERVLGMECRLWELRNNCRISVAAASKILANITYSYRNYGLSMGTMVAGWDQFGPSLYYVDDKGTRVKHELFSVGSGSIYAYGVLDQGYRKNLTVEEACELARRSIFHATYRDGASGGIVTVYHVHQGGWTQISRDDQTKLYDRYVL
Description: Trypanosoma cruzi proteasome chymotrypsin-like activity (TcProtChymo) assay. Further: in the data most compounds retested in dose-response had high values. The test is classed as functional. The note with it: 9.37 µM.

The species named for test [8] is Homo sapiens. The test is described as follows: To identify inhibition of the IFN signalling (Jak-Stat) pathway via expression of an eGFP reporter gene under the control of an IFN-stimulated response element (ISRE) containing MxA promoter. The test is classed as functional. The note with it: 30 µM. For orientation: In a reporter assay the amount or activity of a reporter protein is the signal.

The target in test [9] is T4, Tyrosyl-tRNA synthetase, putative (Trypanosoma cruzi (strain CL Brener)) (UniProt Q4DSP6).
T4 sequence (whole entry): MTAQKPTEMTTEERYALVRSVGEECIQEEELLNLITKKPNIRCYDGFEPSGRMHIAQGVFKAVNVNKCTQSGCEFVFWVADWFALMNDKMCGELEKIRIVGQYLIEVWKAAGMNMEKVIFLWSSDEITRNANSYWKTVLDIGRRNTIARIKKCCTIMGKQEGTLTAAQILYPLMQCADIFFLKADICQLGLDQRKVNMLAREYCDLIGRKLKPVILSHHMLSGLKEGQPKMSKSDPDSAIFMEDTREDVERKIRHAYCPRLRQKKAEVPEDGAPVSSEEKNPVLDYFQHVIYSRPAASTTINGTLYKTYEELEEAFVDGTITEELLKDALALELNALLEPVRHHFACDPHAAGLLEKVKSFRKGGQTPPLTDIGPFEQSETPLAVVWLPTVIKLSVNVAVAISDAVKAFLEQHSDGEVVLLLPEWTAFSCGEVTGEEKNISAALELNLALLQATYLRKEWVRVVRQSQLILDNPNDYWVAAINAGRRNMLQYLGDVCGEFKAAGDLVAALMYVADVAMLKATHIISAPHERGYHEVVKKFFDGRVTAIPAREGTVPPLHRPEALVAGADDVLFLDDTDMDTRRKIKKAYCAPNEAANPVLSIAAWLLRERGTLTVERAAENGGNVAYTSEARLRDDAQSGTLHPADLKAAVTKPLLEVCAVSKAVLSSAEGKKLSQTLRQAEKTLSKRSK
The test is described as follows: Trypanosoma cruzi tyrosyl tRNA synthetase (TcYRS) _High Tyrosine SOP. Further: in the data most compounds retested in dose-response had high values. The test is classed as functional. The note with it: 30 µM.

Test [10] concerns the target T4, Tyrosyl-tRNA synthetase, putative (Trypanosoma cruzi (strain CL Brener)). The test is described as follows: Trypanosoma cruzi tyrosyl tRNA synthetase (TcYRS) SOP. The note with it: 30 µM. The test is classed as functional.
Test [11] deals with Chromo domain-containing protein 1 (Saccharomyces cerevisiae (strain ATCC 204508 / S288c) (Baker's yeast)) (UniProt P32657). Description: ScCHD-1 Enzyme Inhibition Assay. Further: in the data most compounds retested in dose-response had high values. The test is classed as functional. The settings on record: 30 µM.
Chain of Chromo domain-containing protein 1 (Saccharomyces cerevisiae (strain ATCC 204508 / S288c) (Baker's yeast)) (P32657 whole entry, the tested form may be a part): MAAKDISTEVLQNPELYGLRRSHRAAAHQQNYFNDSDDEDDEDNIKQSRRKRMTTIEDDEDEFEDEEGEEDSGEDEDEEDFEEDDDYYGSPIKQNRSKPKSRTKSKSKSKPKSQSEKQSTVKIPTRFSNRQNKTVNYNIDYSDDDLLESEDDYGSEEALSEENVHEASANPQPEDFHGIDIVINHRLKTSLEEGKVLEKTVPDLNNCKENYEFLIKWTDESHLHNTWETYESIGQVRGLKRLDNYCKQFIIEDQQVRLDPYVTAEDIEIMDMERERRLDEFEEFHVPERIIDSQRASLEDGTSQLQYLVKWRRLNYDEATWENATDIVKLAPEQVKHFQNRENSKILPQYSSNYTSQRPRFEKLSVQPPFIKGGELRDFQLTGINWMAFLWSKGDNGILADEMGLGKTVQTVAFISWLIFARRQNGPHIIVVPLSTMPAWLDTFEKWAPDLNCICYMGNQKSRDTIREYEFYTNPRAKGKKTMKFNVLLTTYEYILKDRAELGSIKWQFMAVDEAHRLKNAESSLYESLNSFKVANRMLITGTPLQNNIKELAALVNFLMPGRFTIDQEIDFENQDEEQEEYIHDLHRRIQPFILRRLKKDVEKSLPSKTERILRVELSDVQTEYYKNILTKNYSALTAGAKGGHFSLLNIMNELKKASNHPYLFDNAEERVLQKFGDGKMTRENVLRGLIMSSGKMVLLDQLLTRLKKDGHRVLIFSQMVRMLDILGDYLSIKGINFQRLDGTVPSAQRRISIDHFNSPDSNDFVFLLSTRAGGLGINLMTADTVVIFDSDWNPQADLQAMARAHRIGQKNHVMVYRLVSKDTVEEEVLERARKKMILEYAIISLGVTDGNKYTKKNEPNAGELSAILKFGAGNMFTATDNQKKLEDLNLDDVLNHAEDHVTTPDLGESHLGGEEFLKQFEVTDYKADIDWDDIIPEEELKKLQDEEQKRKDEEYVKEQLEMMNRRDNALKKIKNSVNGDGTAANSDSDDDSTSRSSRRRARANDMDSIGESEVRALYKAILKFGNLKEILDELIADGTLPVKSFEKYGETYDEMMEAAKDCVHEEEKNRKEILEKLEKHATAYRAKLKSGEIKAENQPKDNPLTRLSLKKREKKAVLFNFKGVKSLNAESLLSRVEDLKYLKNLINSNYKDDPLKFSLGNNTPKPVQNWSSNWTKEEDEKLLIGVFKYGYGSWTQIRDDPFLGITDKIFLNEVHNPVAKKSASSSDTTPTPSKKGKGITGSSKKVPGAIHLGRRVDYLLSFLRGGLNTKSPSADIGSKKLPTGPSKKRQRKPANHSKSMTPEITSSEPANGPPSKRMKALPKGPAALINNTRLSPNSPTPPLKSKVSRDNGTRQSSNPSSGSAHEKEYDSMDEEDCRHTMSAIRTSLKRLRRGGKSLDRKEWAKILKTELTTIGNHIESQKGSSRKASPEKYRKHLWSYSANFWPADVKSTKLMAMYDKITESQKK

For some of these results: Potency and affinity values are given separately.

Chain of Protein translocase subunit SecA (Escherichia coli (strain K12)) (P10408 whole entry): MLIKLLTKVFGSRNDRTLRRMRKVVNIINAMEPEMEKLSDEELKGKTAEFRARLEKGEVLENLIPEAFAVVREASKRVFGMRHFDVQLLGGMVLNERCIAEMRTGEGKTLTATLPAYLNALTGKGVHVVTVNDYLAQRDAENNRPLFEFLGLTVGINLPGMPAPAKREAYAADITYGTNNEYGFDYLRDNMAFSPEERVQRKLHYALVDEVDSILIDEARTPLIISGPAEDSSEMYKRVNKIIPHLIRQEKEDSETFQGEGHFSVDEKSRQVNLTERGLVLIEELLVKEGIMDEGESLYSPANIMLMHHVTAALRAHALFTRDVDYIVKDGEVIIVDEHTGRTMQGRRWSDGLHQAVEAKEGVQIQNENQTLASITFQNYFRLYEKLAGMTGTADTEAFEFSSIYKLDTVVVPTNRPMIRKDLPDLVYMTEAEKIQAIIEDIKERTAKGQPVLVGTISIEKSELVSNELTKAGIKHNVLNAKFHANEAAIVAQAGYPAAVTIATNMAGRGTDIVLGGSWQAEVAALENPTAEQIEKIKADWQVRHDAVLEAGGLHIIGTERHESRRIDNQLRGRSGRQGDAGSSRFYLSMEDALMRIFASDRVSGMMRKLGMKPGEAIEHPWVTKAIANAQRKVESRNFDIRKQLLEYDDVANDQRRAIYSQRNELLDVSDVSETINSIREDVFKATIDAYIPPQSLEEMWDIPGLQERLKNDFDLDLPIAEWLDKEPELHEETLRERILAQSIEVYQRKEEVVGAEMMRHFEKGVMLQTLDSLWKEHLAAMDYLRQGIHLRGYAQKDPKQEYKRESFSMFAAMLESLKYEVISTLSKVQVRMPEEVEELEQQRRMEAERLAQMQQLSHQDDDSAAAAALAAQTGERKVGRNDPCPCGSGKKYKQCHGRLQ

Turning to `Cc1nc(CN2CCC3(CCCN(Cc4cnn(C)c4)C3)C2=O)cs1` (stereo unspecified), the Percent Effect was 2.6% in [1]; 10.7% in test [2]; -6.96% in [3]; 4.34% in test [4]; -5.79% in [5]; -57.2% in [6]. For the same molecule, the Percent Effect in test [7] is 10.3%; in test [8] it was -6.36%; in test [9], 3.12%; in test [10], 10%; in test [11], -5.7%.

Turning to `COc1ccnc(N2CCN(C(=O)Cc3ccc(C#N)cc3)CC2)n1`, the Percent Effect in [1] was -3.03%; in [2], 13%; in test [3], -3.06%; in test [4], 0.369%; in [5], 3.82%; in test [6], 1.9%. For the same molecule, the Percent Effect in test [7] was 12.7%; in test [8], 7.36%; in test [9], 7.62%; in test [10], 23.5%; in test [11], -7.06%.

Regarding `CC(NC(=O)CCC(=O)c1cccs1)c1nnc2n1CCCCC2` (stereo unspecified), the Percent Effect in [1] was -1.87%; in test [2], -2.7%; in test [3], -8.57%; in test [4], -0.426%; in test [5] it was -3.06%; in test [6], 5.73%. The Percent Effect in [7] was -5.39%; in [8], 10%; in test [9], 3.96%; in test [10], 13.4%; in test [11], 2.68%.

`COc1cccc(CNCc2c(C(C)C)nn(C)c2N(C)C)c1OC`: the Percent Effect was 2% in [1]; 10.5% in [2]; -0.641% in test [3]; -1.37% in test [4]; -7.33% in test [5]; 2.68% in test [6]. Besides, the Percent Effect was 16.2% in test [7]; 8.82% in test [8]; 3.43% in test [9]; 7.32% in test [10]; -8.1% in test [11].

Regarding `Cc1cnn(C2CN(CC(=O)Nc3cccnc3)C2)c1`, the Percent Effect in test [1] is -4.23%; in test [2], 7.89%; in test [3], -7.32%; in [4], -2.24%; in test [5], -8.68%; in test [6], 2.52%. The Percent Effect is -0.254% in test [7]; -0.514% in test [8]; -4.43% in test [9]; 3.7% in [10]; 3.7% in [11].

`Fc1ccc2[nH]c(C3CCCN3CCc3ccccn3)nc2c1` (stereo unspecified): the Percent Effect in test [1] was -0.354%; in test [2], 8.22%; in test [3] it was -4.31%; in test [4], 9.65%; in test [5], 1.98%; in test [6], -1.2%. Further, the Percent Effect is 18.6% in [7]; -28.3% in test [8]; 13.5% in test [9]; 23.5% in test [10]; 2.89% in test [11].

For the molecule `COc1cccc(CCNS(=O)(=O)c2ccc(NC(C)=O)cc2)c1`, the Percent Effect in test [1] was -3.33%; in test [2] it was 5.26%; in [3], 4.42%; in test [4], -2.24%; in test [5], -4.58%; in test [6] it was -8.28%. Further, the Percent Effect was 17% in test [7]; 21.2% in test [8]; 1.06% in test [9]; 10.4% in test [10]; -4.22% in [11].

Consider `Cn1nc2c(cc1=O)CN(CC(=O)Nc1ccc(Cl)cn1)CC2`, for which the Percent Effect was -3.42% in test [1]; 18.1% in [2]; -417% in test [3]; 5.46% in test [4]; -0.291% in test [5]; -1.32% in test [6]. Besides, the Percent Effect is 12.3% in test [7]; -2.31% in test [8]; -2.1% in test [9]; -5.13% in test [10]; -1.83% in test [11].

Regarding `O=C(O)[C@@H]1CN(C(=O)c2ccc3[nH]nnc3c2)C[C@H]1c1cccc(F)c1`, the Percent Effect is -4.68% in test [1]; 11% in test [2]; -5.72% in [3]; 8.16% in test [4]; 6.94% in [5]; -3.99% in test [6]. The Percent Effect was 12.6% in test [7]; 3.52% in [8]; 4.17% in test [9]; 8.64% in test [10]; -2.47% in test [11].

As to `Cn1cnnc1C1CCCN(C(=O)Cc2ccc3c(c2)OCCO3)C1` (stereo unspecified), the Percent Effect is -1.87% in [1]; 13% in test [2]; -0.424% in test [3]; -2.52% in test [4]; 3.82% in [5]; -1.05% in test [6]. The Percent Effect in test [7] is 13.7%; in [8] it was 13.2%; in test [9], 7.62%; in test [10], 18.8%; in test [11], -15.4%.

Take `Cc1nc(CN(C)C2CCCN(c3cccnn3)C2)no1` (stereo unspecified): the Percent Effect in test [1] is -0.0171%; in test [2], 20.8%; in test [3] it was -7.88%; in test [4], 0.261%; in test [5], -3.18%; in test [6], 5.34%. Besides, the Percent Effect is 9.29% in test [7]; 37.1% in test [8]; 4.85% in [9]; 0% in test [10]; -5.56% in test [11].
